From PubChem
Compounds with a hit are over-represented: about 9.3% of the library has one in this group of screens.
Rab9 prom act = activators of Rab9 promoter; Potency, µM (top dose mostly 9.22 µM), usual class: activators; 320,000 compounds, 2.8% hits; AID 485297; Huh7 Rab9 promoter-luciferase reporter, luminescence, 24 h; further: nearly all actives have a fitted effect of over 60% in size
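Steps: seed 1500 Huh7 Rab9-luc cells per well, rest 2 h at 37 °C; add compound in DMSO; incubate 24 h; add luciferase reagent, 10 min ambient; read luminescence.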
NPC1 promoter act = NPC1 promoter activation | Huh7 NPC1 promoter luciferase reporter, 24 h | AID 485313 | Potency, µM (titrated, usually from 9.22 µM), hits mostly activators | 320,000 compounds, 2.4% hits; further: nearly all actives have a fitted effect of over 60% in size
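Readout is luciferase luminescence, reflecting NPC1 promoter activation in stably transfected Huh7 cells after 24 h compound exposure at 37 °C in reduced-serum medium with 10% FBS.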
SMN2 splice enh = SMN2 splice variant enhancement. HEK293 SMN2-luciferase splicing reporter, luminescence, 30-36 h. Potency, µM (series often up to 46.1 µM), hits mostly activators. 210,000 compounds, 2.8% hits; further: nearly all actives have a fitted effect of over 55% in size
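qHTS luciferase splicing reporter: luminescence rises when SMN2 exon 7 is included in transfected HEK293 cells. Compound exposure lasted 30-36 h at 37C, with 4.5 mM final sodium butyrate as control, followed by a ONE-Glo read.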
ELG1 genotoxic = induces genotoxicity in HEK293T cells with luciferase-tagged ELG1. AID 504466. Potency, µM (doses to about 46 µM), actives largely listed as activators. 330,000 compounds, 1.3% hits. HEK293T ELG1-luciferase reporter, luminescence, 16 h; further: nearly all actives have a fitted effect of over 60% in size
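Genotoxic stress is detected as increased luminescence from luciferase-tagged ELG1 in HEK293T cells, measured with ONE-Glo after a 16 hr treatment at 37 °C.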
ELG1 DNA repair = ELG1-dependent DNA repair inhibition | HEK293T ELG1-luciferase reporter, luminescence, 16 h; DNA damage induced by 5-fluorouridine | Potency, µM (titrated, usually from 46.1 µM), hits mostly inhibitors | 330,000 compounds, 2.3% hits; further: nearly all actives have a fitted effect of over 55% in size
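Overnight (16 hr) co-exposure of 2,000 cells/well to 5-fluorouridine and compound at 37 °C preceded detection. Luciferase was quantified via ONE-Glo luminescence; loss of signal denotes inhibition.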
FLuc modulator = inhibits or activates purified firefly luciferase, miR-21 counter-screen; purified FLuc, Km substrates, luminescence inhibition; P08659; 360,000 compounds, 6.9% hits; Potency, µM (series often up to 57.5 µM), most hits filed as inhibitors; further: nearly all actives have a fitted effect of over 55% in size
Target sequence (P08659 whole entry, looked up): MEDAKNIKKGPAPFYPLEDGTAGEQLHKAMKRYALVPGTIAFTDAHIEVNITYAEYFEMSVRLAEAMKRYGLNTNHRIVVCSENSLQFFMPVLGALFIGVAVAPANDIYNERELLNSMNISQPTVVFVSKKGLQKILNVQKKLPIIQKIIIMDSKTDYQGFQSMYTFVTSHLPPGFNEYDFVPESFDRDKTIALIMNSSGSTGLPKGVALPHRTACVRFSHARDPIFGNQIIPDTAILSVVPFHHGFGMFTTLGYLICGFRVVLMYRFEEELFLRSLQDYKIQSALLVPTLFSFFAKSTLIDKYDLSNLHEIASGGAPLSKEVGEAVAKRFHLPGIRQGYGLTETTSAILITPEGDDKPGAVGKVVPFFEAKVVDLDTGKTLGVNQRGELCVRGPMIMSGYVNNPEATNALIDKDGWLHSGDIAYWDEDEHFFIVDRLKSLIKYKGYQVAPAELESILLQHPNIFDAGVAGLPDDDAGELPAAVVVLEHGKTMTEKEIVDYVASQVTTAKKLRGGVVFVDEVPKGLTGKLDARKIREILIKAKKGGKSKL
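Purified P. pyralis luciferase, 10 nM final, with Km-level 10 uM D-luciferin and 10 uM ATP in 50 mM Tris acetate pH 7.5, 10 mM Mg acetate, 0.01% Tween-20, 0.05% BSA; 6-point qHTS titration about 60 µM downward; luminescence read.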
A number is an active result; . = inactive; ? = inconclusive; / = no result given; [ ] = another dose, or the depositor's remark. The call rests on the fitted dose curve; in most records, active means well fitted curve in the direction sought with a large enough effect; inconclusive means small, poorly fitted or top-dose-only effect, or another doubt; inactive means no such curve, though single readings can be large; an effect the other way counts as inactive or inconclusive.

SMILES	Rab9 prom act	NPC1 promoter act	SMN2 splice enh	ELG1 genotoxic	ELG1 DNA repair	FLuc modulator
CCC(=O)Nc1ccc(-c2nnc(SCc3ccc(C(=O)Nc4nccs4)cc3)n2CC)cc1	/	.	.	.	?	11µM
O=C(Cn1nnc(-c2cccs2)n1)NCc1cccs1	.	.	.	.	.	.
COc1ccc(NC(=O)c2cc(-c3ccc(C)o3)nc3ccccc23)cc1OC	?	.	.	.	15µM	0.95µM
Cc1nc2sc(C(=O)OC(C)C)c(N)c2c(C)c1C	4.5µM	.	.	.	?	.
COc1ccccc1C(=O)Oc1ccc(C(C)(C)C)cc1	.	.	.	.	?	6µM
COc1ccc(CNc2ccccc2SC)cc1OC	.	.	.	.	?	?
Cc1onc(-c2c(F)cccc2Cl)c1C(=O)N1CCN(c2ncc(Br)cn2)CC1	.	.	/	.	13µM	.
CCOc1ccc(-c2cc(C(=O)NCc3ccc(C)cc3)c3ccccc3n2)cc1	/	/	/	/	/	.
Cc1nn(C)c2c1c(-c1ccccc1)cc(=O)n2Cc1ccccc1Cl	/	/	/	/	/	.
Brc1ccc(-c2cn3cc(Cc4ccccc4)sc3n2)cc1	/	/	.	/	/	0.338µM
COCCNc1nc(N2CCCCC2)c2cnn(C)c2n1	.	.	/	.	.	.
Cc1ccc(/C=N/Nc2nnc(Cc3ccccc3)c(=O)[nH]2)o1	.	.	.	.	.	.
COC(=O)c1cc(NC(=O)c2oc(=O)c3ccccc3c2-c2ccccc2)cc(C(=O)OC)c1	/	/	.	/	/	.
COCCCNC(=O)Cn1c(=O)n(-c2cccc(C)c2)c(=O)c2c3c(sc21)CN(C(C)=O)CC3	/	/	.	/	/	.
Cc1ccc(C(C)C)c(OCC(=O)Nc2ccc3c(c2)nc(CN2CCCC2)n3C)c1	.	.	.	.	13µM	.
O=[N+]([O-])c1ccc(/C=C/c2ccc3ccccc3n2)cc1	0.562µM	?	2.24µM	.	?	0.601µM
Cc1sc(NC(=O)/C=C/c2ccc3c(c2)OCO3)nc1-c1ccccc1	.	.	.	.	8.2µM	9.5µM
Cc1ccc(NC(=O)/C(C#N)=C(\N)C(Cl)(Cl)Cl)nc1	?	?	/	?	?	2.1µM
CCCCOc1ccc(-c2ncc(Cl)cn2)cc1	1.8µM	2.5µM	13µM	13µM	?	2.7µM
COc1ccccc1C(=O)NCCC(=O)Nc1nc2ccccc2[nH]1	.	.	/	23µM	?	.
COc1ccc(-c2cc(C(=O)NCCCN3CCCC3=O)c3ccccc3n2)cc1	.	.	/	.	?	12µM
CN(C)c1cc(N/N=C/c2ccccc2C(F)(F)F)nc(N(C)C)n1	.	.	/	.	16µM	.
COc1ccc(/C=N/NC(=O)c2ccoc2C)cc1OC	?	?	12.6µM	?	?	?
CCC(=O)N1CCN(c2nc3c(C)cccc3s2)CC1	/	/	/	/	/	.
CCn1cc2nc(SCc3cccc(C(F)(F)F)c3)n(Cc3ccc(Cl)cc3)c(=O)c2n1	/	/	/	/	/	.
SMILES	Rab9 prom act	NPC1 promoter act	SMN2 splice enh	ELG1 genotoxic	ELG1 DNA repair	FLuc modulator
COc1cccc(CNC(=O)[C@H](CCSC)NC(=O)N2CCn3c2nc2ccccc23)c1	.	.	/	.	18.3µM	.
Oc1cc(Nc2cccnc2)cc2cccnc12	.	.	/	.	?	.
CC(=O)c1ccc(OCC(O)CN2CCN(CCN3C(=O)c4cccc5cccc(c45)C3=O)CC2)cc1 (configuration not stated)	.	.	.	.	23µM	.
O=C(CSc1nc2ccccc2n1-c1ccccc1)Nc1ncc(Cl)cc1Cl	.	.	4.47µM	.	.	.
O=C(NCCCn1ccnc1)c1cc(-c2cccnc2)nc2ccc(Br)cc12	.	.	.	.	.	?
Cc1csc2c(N3CCN(C(=O)Nc4ccccc4)CC3)ncnc12	.	.	/	.	?	?
O=C(OCC(=O)c1ccc[nH]1)C1=COCCO1	.	.	/	.	?	.
Cc1cc(C(=O)COC(=O)c2ccncc2)c(C)n1Cc1ccco1	?	.	.	.	.	0.849µM
Cc1cccc(N2CCN(C(=O)CS(=O)(=O)Cc3nc(-c4ccccc4C)oc3C)CC2C)c1 (configuration not stated)	/	/	.	/	/	.
NS(=O)(=O)c1ccc(NC(=O)CN2CCN(S(=O)(=O)c3cccs3)CC2)cc1	.	.	/	.	.	.
COc1ccc2oc(=O)c(-c3csc(-c4ccc(Br)cc4)n3)cc2c1	/	/	/	/	/	.
Cc1ccc(-c2cc(C(=O)NCCN3CCOCC3)no2)cc1	.	.	.	.	.	?
COC(=O)c1ccc(N/N=C/c2cc([N+](=O)[O-])cc(OC)c2O)cc1	.	.	/	.	?	?
COc1ccc(S(=O)(=O)Nc2ccc(-c3ccc(N4CCCC4)nn3)cc2)cc1F	/	/	/	/	/	.
Cc1c2cnn(-c3ccccc3)c(=O)c2c(C)n1C(C)C(=O)NCc1cccc(Br)c1 (configuration not stated)	/	/	.	/	/	.
CC1CCCN(C(=O)C2CC(=O)N(c3ccc(Cl)cc3)C2)C1 (configuration not stated)	.	.	/	.	.	.
Cc1ccc(-c2cc(C(=O)N3CCN(C(=O)c4ccco4)CC3)no2)cc1	.	.	.	.	.	?
CCn1c(COc2ccc(OC)cc2)nc2ccccc21	?	?	.	.	?	13µM
Cc1ccc(N(NC(=O)C(O)(c2ccccc2)c2ccccc2)C(=O)CCl)cc1	.	.	.	.	21µM	.
CCN1CCN(c2nc3ccccc3nc2C(C#N)C(=O)OCc2ccccc2)CC1 (configuration not stated)	.	.	/	.	18.4µM	.
CCOc1ccc(C(=O)NCC(=O)N2CCC(C)CC2)cc1OCC	.	.	.	.	.	.
Cc1ccc(NC(=O)Cn2c(/C=C/c3ccccc3)nc3ccccc32)cc1C	.	.	.	?	.	?
Cc1c(Cl)cccc1NC(=O)c1cc(C2CC2)on1	3.5µM	?	.	?	?	19µM
Cn1cccc1/C=C1\SC(=S)N(Nc2ccccc2)C1=O	.	.	/	.	?	?
CC(=O)NCCc1ccc(S(=O)(=O)N2CCN(c3nc(-c4ccccc4)c(C)s3)CC2)cc1	.	.	/	.	?	.
SMILES	Rab9 prom act	NPC1 promoter act	SMN2 splice enh	ELG1 genotoxic	ELG1 DNA repair	FLuc modulator
COc1ccc(-n2cc(CNCCc3ncc(C)[nH]3)c(-c3ccccc3Cl)n2)cc1	.	.	/	.	?	.
Cc1csc(NC(=O)CSc2nc3sc(C)c(C)c3c(=O)[nH]2)n1	.	.	.	.	?	.
Cc1[nH]nc(N=CC2=C(O)CC(C)(C)CC2=O)c1-c1ccc(Cl)cc1	.	.	.	.	.	17µM
C=CCn1c(NCc2c[nH]c3ccccc23)nc2ccccc21	.	.	.	.	?	24µM
Cc1cc2oc(C(=O)N(Cc3ccccc3)c3ccccn3)cc(=O)c2cc1Cl	.	.	/	.	.	.
Cn1nc(C(F)(F)F)c2cc(C(=O)Nc3ccc(F)cc3)sc21	.	.	/	.	?	.
